The subject of assay [1] is Human papillomavirus type 1a protein E7 (residues 44-93). Kind of assay: HPV1a E7 fragment binders on microarrays, primary screen, biochemical, small-molecule microarray, residues 44-93, 635 nm fluorescence (AID 1108).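 Note: E7 fragment applied at 1 µg/mL in TBST for 1 h at 4 C; score combines spot fluorescence with its signal to noise ratio.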 The following applies: small-molecule microarray binding, fluorescence 635 nm; higher = more signal.
Assay [2] in a line: modulators of HCV replicon luciferase signal, primary screen, HCV replication inhibitor project, Huh7 cells, luciferase reporter (AID 1109).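 Note: huh7 hepatoma cells harbouring a luciferase neomycin HCV replicon reporter; luciferase luminescence as measure of HCV replicon replication; test concentration not given here.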 The note with it: 48 h, higher = more signal. In general terms: Replicon systems follow genome replication, usually without infectious particles.
Assay [3] has as its target Left-right determination factor 2 (Homo sapiens) (UniProt O00292). Kind of assay: LEFTY2 binders on small-molecule microarrays, primary screen, biochemical, small-molecule microarray, 635 nm fluorescence scan (AID 1110). The following applies: LEFTY2 binding, higher = more signal.
Assay [4] concerns the target Calmodulin-1 (Homo sapiens) (UniProt P0DP23). Kind of assay: CALM1 binders on microarrays, EGTA buffer, profiling panel, biochemical, small-molecule microarray, Cy5-labelled CALM1 (AID 1111).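 Note: labelled calmodulin applied in Tris saline Tween buffer holding calcium plus EGTA and DTT.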 The note with it: Cy5-CALM1 binding fluorescence, higher = more signal.
For assay [5] the target is unchanged. The experiment in a line: calcium-bound CALM1 binders on microarrays, profiling panel, artefact control for SMM control-protein annotation, biochemical, small-molecule microarray, Cy5-labelled CALM1, plus calcium (AID 1112).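 Note: score merges spot fluorescence with signal to noise from triplicate slides.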 The following applies: Cy5-CALM1 binding fluorescence, higher = more signal.
Assay [6] is described as follows: small-molecule microarray binders of probe aWnt5a, primary screen, biochemical, biotinylated probe, 635/667 nm fluorescence (AID 1113).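 Note: score merges 667 nm fluorescence intensity with signal-to-noise per printed feature.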 The following applies: higher = more signal.
Assay [7] in a line: small-molecule microarray binders of probe aShh, primary screen, biochemical, biotinylated probe, 635/667 nm fluorescence (AID 1114).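 Note: probe is biotin-labelled aShh protein from a stem cell growth factor screen; measures binding of labelled protein to compounds printed on the slide; score merges feature fluorescence at 667 nm with signal-to-noise.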 The following applies: higher = more signal.
Assay [8] can be described thus: small-molecule microarray binders of probe aNog, primary screen, biochemical, biotinylated probe, 635/667 nm fluorescence (AID 1115).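 Note: probe is biotinylated aNog protein used at 0.15 µg/mL for 1 h at 4 C; z-score combines 667 nm fluorescence of each spot with its signal to noise.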 The following applies: higher = more signal.
Assay [9] has as its target Torsin-1A-interacting protein 1 (Homo sapiens) (UniProt Q5JTV8). Kind of assay: LAP1 binders from COS7 cell lysate, primary screen, small-molecule microarray, 635/667 nm fluorescence (AID 1116). The note with it: COS7-hLAP1 lysate binding, 635 nm fluorescence, higher = more signal.
Assay [10] addresses Alpha-bungarotoxin (Bungarus multicinctus) (UniProt P60615). The experiment in a line: alpha-bungarotoxin binders on microarray, profiling panel, artefact control for SMM control protein annotation, biochemical, small-molecule microarray, Alexa647 label, 635/667 nm fluorescence (AID 1117). The note with it: alpha-BTX-A647 binding fluorescence, higher = more signal.

Chain of Torsin-1A-interacting protein 1 (Homo sapiens) (Q5JTV8 whole entry, looked up): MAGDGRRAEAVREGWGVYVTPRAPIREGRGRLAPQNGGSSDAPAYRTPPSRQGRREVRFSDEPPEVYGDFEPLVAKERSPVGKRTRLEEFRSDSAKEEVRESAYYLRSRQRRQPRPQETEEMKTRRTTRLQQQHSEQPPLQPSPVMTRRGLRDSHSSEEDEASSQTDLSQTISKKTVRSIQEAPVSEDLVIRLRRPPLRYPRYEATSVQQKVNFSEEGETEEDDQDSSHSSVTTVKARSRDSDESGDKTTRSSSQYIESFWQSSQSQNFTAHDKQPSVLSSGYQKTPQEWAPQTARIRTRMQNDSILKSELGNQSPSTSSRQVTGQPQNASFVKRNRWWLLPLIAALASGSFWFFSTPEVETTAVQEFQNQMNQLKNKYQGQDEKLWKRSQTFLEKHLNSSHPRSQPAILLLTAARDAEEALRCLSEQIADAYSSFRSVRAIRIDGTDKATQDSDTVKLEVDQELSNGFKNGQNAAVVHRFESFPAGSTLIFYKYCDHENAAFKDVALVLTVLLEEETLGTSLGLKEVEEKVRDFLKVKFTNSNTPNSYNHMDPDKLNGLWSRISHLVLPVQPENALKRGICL
Chain of Alpha-bungarotoxin (Bungarus multicinctus) (P60615 whole entry, looked up): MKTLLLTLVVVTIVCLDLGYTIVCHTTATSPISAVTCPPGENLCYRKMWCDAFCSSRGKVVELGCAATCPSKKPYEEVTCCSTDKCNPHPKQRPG
Chain of Left-right determination factor 2 (Homo sapiens) (O00292 whole entry, looked up): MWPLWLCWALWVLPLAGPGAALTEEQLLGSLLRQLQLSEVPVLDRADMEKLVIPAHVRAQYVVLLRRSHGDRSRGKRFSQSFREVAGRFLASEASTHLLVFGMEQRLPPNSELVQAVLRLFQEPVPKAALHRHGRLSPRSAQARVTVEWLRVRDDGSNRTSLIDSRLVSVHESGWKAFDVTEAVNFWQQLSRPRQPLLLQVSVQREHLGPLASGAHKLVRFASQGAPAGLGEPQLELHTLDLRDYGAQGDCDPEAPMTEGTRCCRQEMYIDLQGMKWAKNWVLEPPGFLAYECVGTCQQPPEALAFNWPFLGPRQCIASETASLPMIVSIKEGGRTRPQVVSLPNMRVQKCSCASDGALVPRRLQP

With `COc1ccc(-c2ccc3c(n2)CCCN3CC(O)CN2CCCc3nc(C)c(C)cc32)cc1` (stereo not given), the composite z-score is 1.02 in [1]; 0.728 in assay [3]; 0.0025 in [4]; -0.636 in [5]; 0.459 in [6]; 0.699 in assay [7]. Moreover, the figures for the composite z-score in assay [8], in [9] and in assay [10] were 0.667, 0.833 and 2.05, respectively. The compound further registered a z-score in [2] of -0.578.

In the case of `CN1C(=O)C2C=CC(C(O)C(c3ccccc3)c3ccccc3)N(NC(=O)OC(C)(C)C)C2C1=O` (stereo not given), the composite z-score in assay [1] was 1.32; in [3], -0.0483; in assay [4], 2.75; in assay [5], 1.09; in assay [6], 0.306; in assay [7] it was 0.915. Also, the composite z-score in [8] was determined as 2.09; in assay [9], 2.59; in [10], 2.04. In assay [2], this compound returned a z-score of -0.527.

Consider `C[C@@H](c1ccccc1)N1C(=O)[C@H]2[C@H]3[C@H](O)[C@H](O)CC(=NNC(=O)OCc4ccccc4)[C@H]3CC[C@H]2C1=O`, for which the composite z-score in [1] was -0.269; in assay [3], 0.495; in assay [4], 0.12; in assay [5], -0.726; in [6], -0.0735; in assay [7], 0.0815. Moreover, the composite z-score in [8] was -0.0567; in assay [9], 0.464; in [10] it was 0.284. In assay [2], this compound came in with a z-score of -2.23.

As for `CCOC(=O)CCN1C(=O)[C@H]2[C@H]3[C@H](O)[C@H](O)CC(=NOCc4ccccc4)[C@@H]3CC[C@H]2C1=O`, the composite z-score in assay [1] was -0.482; in [3] it was 0.591; in assay [4] it was -0.138; in [5] it was -0.848; in assay [6], -0.0125; in [7], -0.243. In addition, the composite z-score in [8] is 0.107; in assay [9] it was -0.0594; in assay [10] it was 0.419. The compound further came in with a z-score in assay [2] of -1.08.

Turning to `COCCOC(=O)N1C(=O)[C@@]2(c3ccccc31)[C@H](C(N)=O)[C@H]1C(=O)O[C@H](c3ccccc3)[C@H](c3ccccc3)N1[C@@H]2c1ccccc1OCCO`, the composite z-score in [1] is 1.32; in [3], 0.565; in assay [4] it was 2.3; in [5], 0.668; in assay [6] it was -0.0118; in assay [7], -0.0035. Besides, the composite z-score in [8] came out at 0.162; in assay [9], 4.3; in [10], 2.62. The z-score in assay [2] is -2.2.

As to `CC(=O)OC[C@H]1O[C@H](CC=NOC[C@@H](C)[C@H](OCc2ccccc2)C(C)C)C=C[C@@H]1OC(C)=O`, the composite z-score in [1] is 0.16; in assay [3], 0.455; in assay [4], -0.47; in assay [5], -0.499; in assay [6] it was 0.0437; in assay [7], -0.186. Moreover, the figures for the composite z-score in assay [8], in [9] and in assay [10] were -0.526, -0.698 and -0.164, respectively. Moreover, the z-score in [2] is -0.854.

For `C/C=C\[C@@H](NCc1ccccc1Br)[C@@H](O)Cc1ccccc1`, the composite z-score in assay [1] was -0.594; in assay [3], -0.472; in [4] it was -0.64; in assay [5], 0.0924; in assay [6] it was -0.12; in assay [7], -0.291. The composite z-score was -0.18 in assay [8], -0.541 in assay [9] and -0.791 in assay [10]. In assay [2], this compound came in with a z-score of -3.08.

Take `CCCCCN1CC=CC23O[C@@H]4C=CCOC(=O)[C@@H]4[C@H]2C(=O)N(CCCCCCO)[C@@H]3C1=O` (stereo not given in full): the composite z-score in assay [1] is -0.276; in assay [3] it was -2; in [4], -0.284; in assay [5], 0.168; in [6], -0.0417; in assay [7] it was 0.0796. Further, the composite z-score was 0.293 in assay [8], 1.9 in assay [9] and -0.729 in [10]. In assay [2], the z-score was determined as 0.417.

On to `CCOC(=O)[C@H](CC(C)C)NC(=O)CCC1CC(OC(=O)NCCc2ccc(F)cc2)CC2(CCCC(COC(=O)NCc3ccccc3)O2)O1` (stereo not given in full), for which the composite z-score was 1.37 in [1]; 1.16 in [3]; 0.0292 in assay [4]; -0.008 in assay [5]; -0.113 in [6]; -0.214 in assay [7]. The results for the composite z-score in assay [8], in [9] and in [10] were -0.183, 0.575 and 0.287, respectively. The same compound returned a z-score in assay [2] of -1.76.

On to `CCc1cc2c(nc1CC)CCN(CCC(C)=NO[C@@H](C)c1cc(-c3c(C)cc(C)cc3C)no1)C2`, for which the composite z-score was 0.0525 in assay [1]; -0.368 in assay [3]; 0.0642 in assay [4]; -0.363 in [5]; -0.195 in assay [6]; -0.0709 in [7]. Besides, the composite z-score is 0.0014 in [8], 0.0675 in assay [9] and 0.297 in assay [10]. In addition, the z-score in assay [2] is -1.87.

Consider `CN(C)C(=O)[C@@]1(Cc2ccccc2)N=C(c2ccc(OCCCO)cc2)O[C@H]1c1ccccc1CN=[N+]=[N-]`, for which the composite z-score in assay [1] is 1.1; in assay [3], -0.068; in assay [4] it was 2.47; in assay [5], 1.26; in assay [6] it was 0.313; in assay [7], 0.64. The composite z-score was -0.18 in [8], 2.95 in [9] and 2.62 in assay [10]. The z-score in assay [2] was -2.14.

As for `CC(=O)O[C@H]1C2=C(C(=O)[C@@H]3O[C@@H]31)[C@H]1C(C)O[C@@H]2[C@@]23C(=O)[C@@H]4O[C@@H]4[C@@H](O)C2=CO[C@H](C)[C@@H]13` (stereo not given in full), the composite z-score in [1] is -0.667; in assay [3], 0.552; in assay [4] it was -1.17; in [5], -0.891; in [6], -0.101; in assay [7], -0.13. Besides, the results for the composite z-score in [8], in assay [9] and in [10] were -0.18, -0.25 and -0.858, respectively. In assay [2], this compound returned a z-score of -2.66.

`CCCNC(=O)OC[C@H]1O[C@H](CCON=C[C@@H](OC)[C@H](C)C=CCC(=O)OC)C=C[C@@H]1Oc1ccc(OC)cc1`: the composite z-score was 0.0209 in assay [1]; 0.453 in assay [3]; -1.81 in assay [4]; -0.848 in [5]; -0.119 in assay [6]; -0.01 in [7]. Besides, the results for the composite z-score in assay [8], in assay [9] and in assay [10] were -0.318, 0.322 and 0.908, respectively. Moreover, in assay [2], the z-score is -1.72.

As to `CO[C@@H]1COC(=O)CC=C[C@@H](C)[C@@H]2C=C[C@H](O)[C@@H](COC(=O)CCC[C@H]1C)O2`, the composite z-score in assay [1] is -1.05; in assay [3] it was 1.31; in [4], -0.859; in assay [5] it was -1.7; in assay [6] it was -0.0721; in assay [7], 0.211. Moreover, the composite z-score in assay [8] was -0.0755; in assay [9], 0.962; in assay [10], -0.394. The compound also had a z-score in [2] of -1.96.

Take `C#C[C@@H]1Oc2ccccc2S(=O)(=O)N2CCC[C@H]12`: the composite z-score in assay [1] is -0.638; in assay [3] it was 0.273; in assay [4], -0.593; in assay [5], -0.867; in assay [6] it was 0.0391; in assay [7] it was 0.0893. The values for the composite z-score in assay [8], in assay [9] and in [10] were 0.186, 0.237 and -0.302, respectively. The compound also gave a z-score in [2] of 0.206.

As for `CC(CCC(=O)OC[C@H]1O[C@H](C#Cc2ccccc2)C=C[C@@H]1Oc1ccc(C)cc1)=NOC[C@@H](O)[C@H]1O[C@@H]2OC(C)(C)O[C@@H]2[C@H]1O`, the composite z-score in assay [1] was -0.263; in [3], -0.15; in [4], -0.873; in assay [5] it was 0.0923; in assay [6], -0.18; in assay [7], -0.439. In addition, the composite z-score was -0.118 in assay [8], 0.416 in [9] and -0.469 in [10]. The compound further gave a z-score in [2] of -1.13.

On to `CC(C)[Si]1(C(C)C)O[C@@H](c2ccccc2)c2cc(C3CC3)nc(-c3ccccc3)c21`, for which the composite z-score was 0.503 in assay [1]; -0.953 in [3]; -0.0471 in assay [4]; -0.239 in [5]; -0.126 in assay [6]; -0.221 in assay [7]. For the same compound, the composite z-score in assay [8] was -0.368; in assay [9], -0.509; in assay [10], 0.181. For the same compound, the z-score in assay [2] is -0.587.

Regarding `CC(C)CON=C1[C@H]2CCn3c(=O)n(-c4ccccc4)c(=O)n3[C@H]2[C@H](O)[C@@H]2O[C@H]12`, the composite z-score was -0.626 in assay [1]; 0.598 in assay [3]; -0.148 in assay [4]; -0.687 in [5]; -0.291 in [6]; -0.267 in [7]. The composite z-score in assay [8] was -0.269; in assay [9] it was 0.14; in assay [10], 0.0478. In addition, the z-score in assay [2] is -2.53.

Source of the values: PubChem BioAssay.
